These results are taken from ChEMBL document CHEMBL3988442, “University of Dundee, Small-Polar-MMV Screening Library” (2021).

The structures appear in SMILES notation. About 13,000 (27%) of roughly 48,000 compounds showed an effect of 50% or more. The list shows a part of the results.

This test relates to Wolbachia pipientis. In words: Anti-Wolbachia Cell-Based Screen. The test is classed as functional. More on the design: scale not given: in the data most compounds retested in dose-response had high values. Conditions: 5 µM.
Regarding `CCNC(=O)Nc1ccc2c(ccn2CC(=O)N(CC)CC)c1`, the “Percent Effect” value is listed as -5.513%.
Take `COC[C@@H]1CCC[C@@]12CN(C(=O)N(C)C)CCO2`: the “Percent Effect” value is on record as 101.2%.
The result for `CCCC(=O)N(CCCN1CCOCC1)c1nc2c(F)cccc2s1.Cl` reads 33.03%; that for `Cc1cccc(COc2ccc(NC(=O)C(C)NC(N)=O)c(C)c2)c1` (stereo not drawn), -6.983%; that for `COCc1ccc(C(=O)N2CCN(CC(C)O)CC2)cc1` (stereo not drawn), 108.5%.
On to `COc1cc(C(=O)NCc2cc(N3CCOCC3)ncn2)ccn1`, for which the “Percent Effect” value came to 5.956%.
With `COc1ccccc1CN(C)Cc1ccnc(C2CCCO2)n1` (stereo not drawn), the “Percent Effect” value worked out at 134%.
With `CCC(C(=O)NC1(CN2CCOCC2)CCCC1)n1cccn1` (stereo not drawn), the “Percent Effect” value is given as -7.135%.
The result for `O=c1ccc2c([nH]1)CCN(S(=O)(=O)c1ccc3c(c1)OCCO3)C2` reads 2.836%; that for `CCOc1ccccc1C(N)CC(C)C` (stereo not drawn), -6.989%.
As for `Cc1cc(NC(=O)CN2C(=O)CC(C)(C)c3ccccc32)no1`, the figure is 116.9%; as for `O=C(N1CCOCC(O)C1)C1(c2ccc(Cl)cc2)CCC1` (stereo not drawn), -14.09%.
For `CS(=O)(=O)N1CCC2(CC1)CC(NCc1ccco1)c1ccccc12.O=C(O)C(F)(F)F` (stereo not drawn), the “Percent Effect” value turned out to be 91.69%.
Regarding `Cc1nc(N2CCOCC2)nc2c1CCN(C(=O)N1CCCC1)CC2`, the “Percent Effect” value was determined as 118.6%.
Turning to `CN(CC(=O)N1CCCC1)C(=O)c1ccccc1Nc1ccccc1`, the “Percent Effect” value is -0.554%.
The result for `CC(O)CN1CCN(Cc2coc(-c3cccc(Cl)c3)n2)CC1` (stereo not drawn) reads -12.56%; that for `Cc1oc(C(=O)O)cc1S(=O)(=O)Nc1cccc(-n2nccc2C)c1`, -0.5451%; that for `COCC(=O)N1CCC(=O)N(C2CCCC2)Cc2cc(F)ccc21`, 102.4%.
With `O=C(Nc1ccc(F)cc1)N1C[C@H]2C[C@H](C(=O)N3CCCC3)[C@@H](C1)O2`, the “Percent Effect” value is recorded as 125.2%.
In the case of `O=C(c1ccccn1)N1CCC2(CNS(=O)(=O)c3cnccc3O2)C1` (stereo not drawn), the “Percent Effect” value is reported as 119.5%.
As to `CCCn1ncc(C(=O)N(CCOC)Cc2c(C)nn(CC)c2C)c1C`, the “Percent Effect” value stood at -10.36%.
As for `Cc1noc(CNc2ccccc2N2CCCCC2)n1`, the figure is 5.096%; as for `CN(Cc1cc(C2CC2)on1)C(=O)CN1C(=O)OC(C)(C)C1=O`, -4.246%.
As for `CC(C)n1cc(C(=O)NCCCc2csc(N)n2)cn1`, the “Percent Effect” value was -8.171%.
As for `CC(C)c1cccc(-n2cc(O)c(C(=O)O)n2)c1`, the figure is 39.26%.
The result for `COC(=O)c1cc(NS(=O)(=O)c2cn(C)cn2)c(F)cc1F` reads -3.496%; that for `CCCc1nccn1-c1ccncc1`, 13.78%.
The result for `CC(C)CN1CCCC1c1ccc(C(=O)Nc2ccc3[nH]nnc3c2)s1` (stereo not drawn) reads 0.6901%; that for `CCCn1ncnc1C(C)NC(=O)C1CCN(C(C)C)CC1` (stereo not drawn), -2.448%; that for `CC(=O)N1CC[C@H](c2nnc(Cc3c[nH]c4ccccc34)o2)C1`, -6.086%.
For the molecule `Cc1nc(COc2cccc(C#N)c2)no1`, the “Percent Effect” value is given as 2.018%.
As for `O=C(C1CCOCC1)N1C[C@H](OCc2cccnc2)[C@H]2COC[C@H]21`, the figure is 112.8%; as for `COCCN1CCC2(CCN(C(=O)c3ccc(F)cc3)CC2)C1=O`, 82.71%.
On to `Cn1cc(CN2C[C@@H](F)[C@@H](OCc3nc4cnccc4[nH]3)C2)cn1`, for which the “Percent Effect” value is on record as -2.303%.
As for `CC(C)Cc1nc(CS(=O)(=O)c2ccccc2)no1`, the figure is -7.933%; as for `COC(=O)CNC(=O)CSCc1nc(O)c2c(C)c(C)sc2n1`, 7.048%.
The result for `Fc1ccc(CN2CCCC(Cn3cncn3)C2)c2ncccc12` (stereo not drawn) reads 0.09463%; that for `Cc1ccc(-n2nc3n(c2=O)CCN(C(=O)c2ccc(Cl)cc2)C3)cc1`, 122%.
For the molecule `CN1C(=O)CCN(C(=O)C2CC=CC2)c2ccccc21`, the “Percent Effect” value amounted to 2.91%.
Take `CNc1cccc(C2CCCN(C(C)=O)C2)n1` (stereo not drawn): the “Percent Effect” value was 2.608%.
For `CC(C)c1nc(S(=O)(=O)N(C)c2ccc(F)cc2)c[nH]1`, the “Percent Effect” value was determined as -3.559%.
`Cc1ccccc1CN(C)Cc1nc2c(cnn2C)c(=O)[nH]1`: the “Percent Effect” value is 16.78%.
As for `CC(=O)N1CCCN(C(=O)c2cnc3n[nH]c(C)c3c2)CC1`, the figure is 0.885%; as for `CCc1ncncc1C(=O)NCCNc1ncnc2sccc12`, -23.73%.
The result for `COCC[C@]1(O)CCN(C(=O)CCc2cnn(C)c2)C[C@H]1C` reads 4.52%; that for `COc1ccc(OC)c(NC(=O)c2nc3ccccc3n(C)c2=O)c1`, 10.54%; that for `CSc1ccc(CNc2n[nH]c(C)n2)cc1`, 110%.
As for `COc1ccc(NC(=O)Cc2c(C)nc3c(c2C)c(=O)[nH]n3C)cn1`, the figure is 22.04%; as for `CN(Cc1cc(Br)cn1C)C(=O)c1cccnc1`, -11.61%; as for `Cc1ccsc1C(=O)NCC1COCc2c(C)nnn2C1` (stereo not drawn), -4.017%.
As to `CN1CCC(C2CCN(Cc3cccc(-n4cccn4)c3)CC2)C1` (stereo not drawn), the “Percent Effect” value is on record as -5.048%.
As for `O=C(N1CCC(Oc2ccncc2)CC1)C1(c2ccc(F)cc2)CC1`, the “Percent Effect” value is on record as 4.458%.
In the case of `O=C(Cn1c(=O)n(Cc2ccco2)c2ncccc21)Nc1ccccn1`, the “Percent Effect” value is -4.791%.
`CN(C)c1ccc(C(=O)NCC2(c3ccccc3)CCOCC2)cc1`: the “Percent Effect” value turned out to be 9.489%.
Take `Cc1cc(CC(C)NC(=O)c2cccc(CC3CCNCC3)c2)[nH]n1` (stereo not drawn): the “Percent Effect” value is reported as -1.026%.
Turning to `Fc1cnc(N2CCCn3c(nnc3Cn3cccn3)C2)nc1`, the “Percent Effect” value was -21.77%.
As for `CC(C)(C)c1nc(CN2CCOC(Cn3cncn3)C2)cs1` (stereo not drawn), the figure is 103.7%; as for `CC(=O)N1CCC2(CC1)c1ncc(-c3ccccc3)n1CCN2C`, 98.56%.
As for `c1ccc(C2CN(C3CC3)CC3(CCN(Cc4ncc[nH]4)CC3)C2)cc1` (stereo not drawn), the figure is -18.37%.
The result for `Cc1cc(CC(C)Nc2nc(C3CCCC3)nc3c2cnn3C)[nH]n1` (stereo not drawn) reads 4.574%; that for `COCc1nc(C(=O)N2CCCCC2Cn2cccn2)cs1` (stereo not drawn), 0.9161%; that for `Cc1nn(C)c(C)c1C1COCCN1C(=O)Cc1cccc(F)c1` (stereo not drawn), -20.34%.
Regarding `Cc1nn(C)c(C)c1NC(=O)CN1CCCC1c1noc(C2CC2)n1` (stereo not drawn), the “Percent Effect” value was -4.679%.
The result for `CC(Cn1ccnc1)NC(=O)N1CCCN(Cc2cccs2)CC1` (stereo not drawn) reads 98.79%; that for `CCC[C@H]1CN(Cc2nccn2C)C[C@@H]1NC(=O)C1(COC)CCC1`, -15.87%; that for `O=C(CCN1C(=O)CCC1=O)Nc1ccc(Cl)cc1`, 9.29%.
Consider `CC1CCN(CCNC(=O)Nc2ccc(F)cc2Cl)CC1`, for which the “Percent Effect” value is reported as 1.976%.
As to `COC(=O)c1ccoc1CN(C)Cc1ccccc1`, the “Percent Effect” value stood at 118.1%.
For `COc1ccnc(NC(=O)c2cscn2)c1`, the “Percent Effect” value is given as -4.154%.
For `COc1ccccc1S(=O)(=O)N1CCC2(CC1)OCCCC2O` (stereo not drawn), the “Percent Effect” value is given as 6.351%.
As for `CN1CC2(CCN(CCCOCc3ccccc3)CC2)OC1=O`, the figure is 106.4%.
Consider `CNc1nc(C(=O)N2CCN(c3cc(C)nc(C)c3)CC2)cs1`, for which the “Percent Effect” value came out at 104.9%.
As to `COCC(=O)N1C[C@@H](C)[C@](O)(C(C)C)C1`, the “Percent Effect” value is listed as 101.1%.
Regarding `CC(C)C(NC(=O)c1ccc(Cl)cc1Cl)C(=O)Nc1cnn(C)c1` (stereo not drawn), the “Percent Effect” value was 12.86%.
The result for `COC(=O)C(CNC(=O)Nc1nncs1)Cc1ccc(O)cc1` (stereo not drawn) reads -7.051%; that for `CC(NCCN1CCN(C(=O)C2CCCC2)CC1)c1ccccn1` (stereo not drawn), 4.295%.
As for `Cc1csc(CNc2cnn(CC(C)C)c2)n1`, the figure is -6.579%.
With `CC(C)Cc1cc(NC(=O)c2n[nH]c3ccccc23)n(C)n1`, the “Percent Effect” value came out at 100%.
Regarding `O=C(O)c1cnc(-c2cccc3c2CCNC3)c(Cl)c1`, the “Percent Effect” value turned out to be 123.8%.
The result for `Cc1nc(C2CCN(S(=O)(=O)c3ccc4c(c3)CCC4)CC2)n[nH]1` reads -1.341%; that for `Cc1c2ncn(CC(=O)N(C)C)c(=O)c2nn1C`, -2.054%.
For the molecule `O=C(NCCCO)Nc1cccc(C[S+]([O-])c2ccccc2)c1` (stereo not drawn), the “Percent Effect” value worked out at 2.569%.
Turning to `NC(=O)CN1CCCC(C(=O)N2CCC(O)(c3ccccc3)CC2)C1` (stereo not drawn), the “Percent Effect” value amounted to -6.911%.
The result for `CN1CCN(CC2CC2)C(=O)C12CCN(C(=O)c1cnccn1)CC2` reads -10.28%; that for `CN1CCCN(C[C@@H]2CN(C(=O)CCc3cn[nH]c3)C[C@@H]2CO)CC1`, 1.74%.
Take `CC(C)(C)c1ccc(S(=O)(=O)CCNC(=O)c2cnccn2)cc1`: the “Percent Effect” value is -1.994%.
`O=C1CCC2(CCN(Cc3cc(F)cc(F)c3)CC2)CN1CCO`: the “Percent Effect” value is -11.07%.
The result for `CC1=C(c2ccc(F)cc2)S(=O)(=O)N=C1N1CCc2ccccc21` reads 117.2%; that for `CNC(=O)C1(CCCc2cccnc2)CCCCN1` (stereo not drawn), -7.533%; that for `CC(C)(C)CC(NC(=O)c1nc(=O)[nH][nH]1)c1ccc(F)cc1` (stereo not drawn), -5.789%.
As for `Cn1nc(CNC(=O)C2COc3ccccc3O2)cc1C1CC1` (stereo not drawn), the figure is -7.331%; as for `CCC1COCCN1C(=O)CNC(=O)c1ccsc1` (stereo not drawn), -5.336%.
In the case of `O=C(O)C(F)(F)F.O=S(=O)(c1cccs1)N1Cc2nc(CN3CCCC3)oc2C1`, the “Percent Effect” value was 87.16%.
The result for `CN1CCN([C@@H]2CN(C(=O)c3cc4cccc(F)c4[nH]3)C[C@H]2O)CC1` reads 104.7%; that for `CC(=O)N1CCCC2(C1)CN(c1nncs1)CCO2.O=C(O)C(F)(F)F` (stereo not drawn), 117%; that for `COc1c(Cl)cc(C(=O)NCc2n[nH]c(C)n2)cc1Cl`, 1.914%.
As for `Cc1cnc(C(=O)N2CCCN(Cc3cnn(C(C)C)c3)CC2)cn1`, the figure is 1.046%; as for `Cc1nc(C)n(C2CCCN(C(=O)c3ccccc3C)C2)n1` (stereo not drawn), 3.222%.
The result for `CN(C)S(=O)(=O)N1CC[C@]2(C[C@H](OCc3ccccn3)CO2)C1.O=C(O)C(F)(F)F` reads 14.62%.
For `Cc1ccc2c(c1)C(NC(=O)N(C)C)CC21CCN(C)CC1.O=C(O)C(F)(F)F` (stereo not drawn), the “Percent Effect” value worked out at 102.1%.
As for `CC(=O)Nc1nc(-c2ccc(C)c(C)c2)c[nH]1`, the figure is -24.79%; as for `Cc1noc(CSc2ccc(C(F)(F)F)cn2)n1`, -11.43%.
Regarding `COCC(=O)Nc1ccc([C@@H](O)[C@H]2COCC(=O)N2C)cc1`, the “Percent Effect” value was -3.081%.
For the molecule `Cc1nc(C2CCCN2C(=O)CNS(C)(=O)=O)no1` (stereo not drawn), the “Percent Effect” value is listed as -1.869%.
The result for `Cn1cc(CN2CCCC3(CCCN3S(C)(=O)=O)C2)cn1.O=C(O)C(F)(F)F` (stereo not drawn) reads 1.436%; that for `Cc1ccsc1-c1nnc(SCC(=O)O)n1C(C)c1ccccc1` (stereo not drawn), -0.1706%; that for `Cc1cn2c(n1)CCC(NS(=O)(=O)c1sc(C)nc1C)C2` (stereo not drawn), -17.67%.
The result for `COC(=O)C1Cc2nc[nH]c2CN1Cc1ccc(Sc2ncccn2)o1` (stereo not drawn) reads 2.291%.
